Among the data in the supplement of paper PMC8007513 are growth yield values, retold here.

For this assay, the system named is Trichoderma virens ATCC 9645. Nature of the assay: growth yield (OD600) relative to untreated control; higher = less growth inhibition. The following applies: compound concentration: 100 uM. Put shortly: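 For each 96-well plate, 100 μl aliquots were prepared with Trichoderma virens ATCC 9645 spores suspended at 15,000 spores ml^−1 in potato dextrose broth. The spores had been harvested from potato dextrose agar plates after 7 days. Library compounds were present at 100 μM final, some wells also receiving a biocide at 200 ng ml^−1, and plates were grown at 30 °C with OD600 read on a BioTek EL800 at 40 h and 72 h. Reported growth, relative to the control lacking both agents, is the mean of duplicate screens.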

Counter-ions that a name gives are not always drawn. ± gives the standard error. The campaign covered roughly 1,300 compounds. About 75 (6%) showed an effect of 50% or more. The full list was thinned out, with strong results kept by preference.

Compound `O=C([O-])c1ccccc1-c1c2cc(Br)c(=O)cc-2oc2[c]([Hg+])c([O-])c(Br)cc12.[Na+].[Na+].[OH-]` [Merbromin] gave a growth yield (40 h) of 2.54 ± 0.95% and a growth yield (72 h) of 2.2 ± 0.94%.

As for `CC1OC(OC2/C=C/C=C/C=C/C=C/CC/C=C/C=C/[C@H](C)[C@@H](O)[C@@H](C)[C@H](C)OC(=O)CC(O)CC(O)CC(O)CCC(O)C(O)C[C@]3(O)CC(O)C(C(=O)O)C(C2)O3)C(O)C(N)C1O` (stereo not given in full) [Nystatine], the growth yield worked out at 97.4 ± 5.6% (40 h) and 107.3 ± 0.94% (72 h).

`NCC(CC(=O)O)c1ccc(Cl)cc1` (racemic) [Baclofen (R,S)]: the growth yield is, setting by setting: (40 h) 105 ± 4.1%; (72 h) 105 ± 4.7%.

As to `CCC(=O)O[C@@](Cc1ccccc1)(c1ccccc1)[C@@H](C)CN(C)C` [Levopropoxyphene napsylate], the growth yield is, setting by setting: (40 h) 106 ± 2.9%; (72 h) 103 ± 3.4%.

`CCN(CC)C(C)C(=O)c1ccccc1` (stereo not given) [Amfepramone hydrochloride]: the growth yield reads like this: (40 h) 102 ± 3%; (72 h) 99 ± 3.1%.

With `O=C(CCCN1CCC(n2c(=O)[nH]c3ccccc32)CC1)c1ccc(F)cc1` [Benperidol], the growth yield by setting is: (40 h) 102 ± 5.2%; (72 h) 99.9 ± 7.2%.

Consider `C#CCN(C)[C@H](C)Cc1ccccc1` [Selegiline hydrochloride], for which the growth yield was 102 ± 1.4% (40 h) and 104 ± 5% (72 h).

For the compound `Oc1cc(Cl)ccc1Oc1ccc(Cl)cc1Cl` [Triclosan], the growth yield by setting is: (40 h) 6.99 ± 4.1%; (72 h) 3.25 ± 0.1%.

For `CN[C@@H]1[C@@H](O)[C@@H](O[C@@H]2[C@@H](O)[C@H](O[C@H]3O[C@H](CN)CC[C@H]3N)[C@@H](N)C[C@H]2N)OC[C@]1(C)O.CN[C@@H]1[C@@H](O)[C@@H](O[C@@H]2[C@@H](O)[C@H](O[C@H]3O[C@H]([C@@H](C)N)CC[C@H]3N)[C@@H](N)C[C@H]2N)OC[C@]1(C)O.CN[C@@H]1[C@@H](O)[C@@H](O[C@@H]2[C@@H](O)[C@H](O[C@H]3O[C@H]([C@@H](C)NC)CC[C@H]3N)[C@@H](N)C[C@H]2N)OC[C@]1(C)O` [Gentamicine sulfate], the growth yield runs as follows: (40 h) 101%; (72 h) 97.3%.

For `C[C@]12C/C(=C/O)C(=O)C[C@@H]1CC[C@@H]1[C@@H]2CC[C@@]2(C)[C@H]1CC[C@]2(C)O` [Oxymetholone], the growth yield (40 h) was 96.9 ± 9.2% and the growth yield (72 h) was 91.5 ± 4.8%.

`CCCCCC[C@H]1C(=O)O[C@H](C)[C@H](NC(=O)c2cccc(NC=O)c2O)C(=O)O[C@@H](C)[C@@H]1OC(=O)CC(C)C` [Antimycin A]: the growth yield was 27.5 ± 1.1% (40 h) and 49.6 ± 2.6% (72 h).

On to `CNCC(O)c1ccc(O)cc1` (racemic) [(+,-)-Synephrine], for which the growth yield by setting is: (40 h) 105 ± 4.3%; (72 h) 100 ± 2.3%.

Compound `CC[C@H](C)[C@H]1O[C@]2(C=C[C@@H]1C)C[C@@H]1C[C@@H](C/C=C(\C)[C@@H](O[C@H]3C[C@H](OC)[C@@H](O[C@H]4C[C@H](OC)[C@@H](O)[C@H](C)O4)[C@H](C)O3)[C@@H](C)/C=C/C=C3\CO[C@@H]4[C@H](O)C(C)=C[C@@H](C(=O)O1)[C@]34O)O2.CO[C@H]1C[C@H](O[C@H]2[C@H](C)O[C@@H](O[C@@H]3/C(C)=C/C[C@@H]4C[C@@H](C[C@]5(C=C[C@H](C)[C@@H](C(C)C)O5)O4)OC(=O)[C@@H]4C=C(C)[C@@H](O)[C@H]5OC/C(=C\C=C\[C@@H]3C)[C@]54O)C[C@@H]2OC)O[C@@H](C)[C@@H]1O` [Avermectin B1] returned a growth yield (40 h) of 107 ± 5.6% and a growth yield (72 h) of 105 ± 2.3%.

With `NC(=O)OCCCc1ccccc1` [Phenprobamate], the growth yield was found to be 104 ± 6.3% (40 h) and 101 ± 4.6% (72 h).

In turn, `CC(=O)OCC1=C(C(=O)O)N2C(=O)[C@@H](N)[C@H]2SC1` [Cephalosporanic acid, 7-amino] returned a growth yield (40 h) of 105 ± 5.7% and a growth yield (72 h) of 107 ± 6.2%.

The compound `CCNCC(O)c1cccc(O)c1` (stereo not given) [Etilefrine hydrochloride] showed a growth yield (40 h) of 105 ± 3% and a growth yield (72 h) of 103.1 ± 0.94%.

With `C=CCC1(CC(C)C)C(=O)NC(=O)NC1=O` [Butalbital], the growth yield came to 98.2% (40 h) and 96.5% (72 h).

As for `CCCC(C)C1(CC)C(=O)NC(=O)NC1=O` (stereo not given) [Pentobarbital], the growth yield reads like this: (40 h) 101.3 ± 0.95%; (72 h) 102 ± 1.7%.

On to `C[C@@H]1C[C@@H]([C@H](O)CC2CC(=O)NC(=O)C2)C(=O)[C@@H](C)C1` [Cycloheximide], for which the growth yield runs as follows: (40 h) 46.7 ± 7.3%; (72 h) 75.5 ± 5.5%.

With `COc1cccc(C2(O)CCCCC2CN(C)C)c1` (stereo not given) [Tramadol hydrochloride], the growth yield reads like this: (40 h) 101 ± 1.3%; (72 h) 99.8 ± 2.1%.
